Experiment [1] can be described thus: High-throughput drug toxicity screening in the BPDCN cell line Cal-1 (AID 1224825; call rule not given here). The settings on record: Cal-1 BPDCN cell viability, qHTS; at 45.8 µM (top of the series) unless noted. Summed up: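 Viability of the BPDCN line Cal-1 is measured as ATP-based luminescence (CellTiter-Glo) following 48 h incubation with compounds. Percent activity uses DMSO-treated wells as 100% and 9.2 uM bortezomib as 0%.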
(In general: qHTS replaces the single test concentration by a dilution series.)

Experiment [2] is described as follows: qHTS assay for measurement of the activity of small molecule inhibitors on Zika virus induced Caspase-3 activity in human iPSC derived neural progenitor cells (hNPCs) (AID 1224857). Also: nearly all actives have a fitted effect of over 65% in size. Also: potency is read from the fitted curve at half-maximal effect. In a few lines: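 After overnight (16–20 h) culture at 350 cells/well, hNPCs get compound, then ZIKV 2 FFU/cell one hour later. Six hours on, Caspase-Glo 3/7 is added and luminescence measured.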

Experiment [3] can be described thus: qHTS assay for measurement of the activity of small molecule inhibitors on Zika virus induced Caspase-3 activity in human astrocytoma cells (AID 1224859). Also: potency is read from the fitted curve at half-maximal effect. Summed up: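 Inhibition of Zika-induced caspase-3/7 activity: SNB-19 cells, 1 h compound pretreatment, ZIKV 2 FFU/cell for 6 h at 37 C, Caspase-Glo luminescence read-out.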
Experiment [4] is described as follows: qHTS Screen of the MIPE 4.0 Collection Against Ewings Sarcoma (RDES) (AID 1259252). Also: nearly all actives have a fitted effect of over 35% in size. Also: potency is read from the fitted curve at half-maximal effect. Summed up: (§1)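 Here, cells in 5% FBS RPMI were exposed for two days (48 h) to compound dilutions added four hours after plating. ATP-based CellTiter-Glo luminescence measured viability, normalized to vehicle and no-cell blanks.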
Experiment [5] in a line: qHTS Screen of the MIPE 4.0 Collection Against Ewings Sarcoma (TC71) (AID 1259253). Also: nearly all actives have a fitted effect of over 40% in size. Also: potency is read from the fitted curve at half-maximal effect. Summed up: as §1
The nature of experiment [6]: qHTS Screen of the MIPE 4.0 Collection Against Ewings Sarcoma (EW8) (AID 1259255). Also: nearly all actives have a fitted effect of over 35% in size. Also: potency is read from the fitted curve at half-maximal effect.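 As to viability: 100% = DMSO-treated cells and 0% = medium-only wells without cells.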 In a few lines:
as §1

Experiment [7] in a line: qHTS Screen of the MIPE 4.0 Collection Against Ewings Sarcoma (TC32) (AID 1259256). Also: nearly all actives have a fitted effect of over 45% in size. Also: potency is read from the fitted curve at half-maximal effect. In a few lines: as §1
Experiment [8] in a line: qHTS assay to identify small molecule inhibitors of chordoma cells - UCH-1 (AID 1259355). Also: % is scaled to controls: 0 for no effect and ±100 for the full control effect; nearly all actives have a fitted effect of over 55% in size. Summed up:
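A 48hr growth-inhibition format: each drug tested at 15 concentrations together with added auranofin, camptothecin, doxorubicin, rubitecan and topotecan, with cell viability quantified as CellTiter-Glo luminescence.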

Experiment [9] in a line: qHTS assay to identify small molecule inhibitors of chordoma cells - UCH-2 (AID 1259356). Also: potency is read from the fitted curve at half-maximal effect.

Molecules are shown by their SMILES. Results filed as inconclusive are left out. A structure can be active in one record and inactive in another. Calls of active or inactive are those of the source. Unless noted, calls follow the shape of the dose curve; as a rule, active = well fitted curve in the direction sought with a large enough effect; inconclusive = small, poorly fitted or top-dose-only effect, or another doubt; inactive = no such curve, though single readings can be large; an effect the other way counts as inactive or inconclusive.

Take `C[C@]12C=CC(=O)C=C1CC[C@@H]1[C@@H]2C(=O)C[C@@]2(C)[C@H]1CC[C@]2(O)C(=O)CO`: the viability (% of control) in [1] worked out at 86.4% [at 23.2 µM]. Besides, the Potency result in experiment [2], in experiment [3], in [4], in experiment [5], in experiment [6] and in experiment [7] was “inactive” each time. For the same compound, the Potency entry in experiment [8] and in experiment [9] was “inactive” each time.
Consider `Cc1ccc(S(=O)(=O)N[C@@H](Cc2ccccc2)C(=O)CCl)cc1`, for which the viability (% of control) in experiment [1] was 3.45%. In addition, the Potency entry in [2] and in experiment [3] was “inactive” throughout. For the same compound, the Potency was 26.4 µM (active) in [4], 18.7 µM (active) in experiment [5], 16.6 µM (active) in [6] and 14.8 µM (active) in [7].
For the compound `CC(C)OC(=O)OCOP(=O)(CO[C@H](C)Cn1cnc2c(N)ncnc21)OCOC(=O)OC(C)C`, in experiment [1], the viability (% of control) was 42.8%. The Potency result in experiment [2], in experiment [3] and in experiment [4] was “inactive” each time. Further, the Potency in experiment [5] was 18.7 µM (active); in experiment [6], 23.5 µM (active).
For `COc1cnc(NS(=O)(=O)c2ccc(N)cc2)nc1`, the viability (% of control) in experiment [1] was determined as 21.6%. Also, the Potency result in [2], in experiment [3], in experiment [4], in [5], in experiment [6] and in experiment [7] was “inactive” in each case. Also, the Potency entry in [8] and in experiment [9] was “inactive” each time.
With `CC(C)(C)NC(=O)[C@H]1CC[C@H]2[C@@H]3CC[C@H]4NC(=O)C=C[C@]4(C)[C@H]3CC[C@]12C`, the viability (% of control) in experiment [1] is 4.87%. The Potency result in [2], in experiment [3], in experiment [8] and in experiment [9] was “inactive” in each case. The Potency in experiment [4] is 1.05 µM (active); in [5] it was 1.32 µM (active); in experiment [6] it was 5.9 µM (active); in experiment [7], 3.72 µM (active).
Regarding `COc1ccc2c(c1)c(CC(=O)OCC(=O)O)c(C)n2C(=O)c1ccc(Cl)cc1`, the viability (% of control) in experiment [1] worked out at 119%. In addition, the Potency result in [2], in experiment [3], in experiment [4], in [5], in [6] and in [7] was “inactive” throughout.
On to `CCn1cc(C(=O)O)c(=O)c2cc(F)c(N3CCN(C)CC3)cc21`, for which, in [1], the viability (% of control) is 97.9%. Moreover, the Potency result in experiment [2], in experiment [3], in experiment [4], in [5], in experiment [6] and in [7] was “inactive” each time. In addition, the Potency result in experiment [8] and in [9] was “inactive” each time.
Regarding `N[C@@H](C(=O)N[C@@H]1C(=O)N2C(C(=O)O)=C(Cl)CS[C@H]12)c1ccccc1`, the viability (% of control) in experiment [1] is 108%. Also, the Potency entry in [2], in [3], in [4], in [5], in experiment [6] and in experiment [7] was “inactive” throughout. Also, the Potency entry in experiment [8] and in [9] was “inactive” in each case.
Turning to `O=c1cc(O)c(Cl)c[nH]1`, the viability (% of control) in experiment [1] was 39.2%. The Potency entry in experiment [2], in experiment [3], in [4], in experiment [5], in experiment [6] and in experiment [7] was “inactive” in each case. Further, the Potency entry in [8] and in experiment [9] was “inactive” in each case.
With `CCCOc1ccc(C(=O)OCCN(CC)CC)cc1N`, the viability (% of control) in experiment [1] came out at 105%. Further, the Potency entry in experiment [2], in experiment [3], in [4], in experiment [5], in [6] and in experiment [7] was “inactive” in each case.
Take `OCc1ccc(-c2nn(Cc3ccccc3)c3ccccc23)o1`: the viability (% of control) in experiment [1] stood at 104%. Moreover, the Potency result in [2] and in experiment [3] was “inactive” throughout. The Potency is 2.64 µM (active) in [4], 14.8 µM (active) in experiment [5] and 1.18 µM (active) in [6].
For the compound `COc1cc2nc(N3CCCN(C)CC3)nc(NC3CCN(Cc4ccccc4)CC3)c2cc1OC`, the viability (% of control) in [1] came out at 4.13%. For the same compound, the Potency entry in experiment [2] and in [3] was “inactive” each time. In addition, the Potency in experiment [4] is 8.33 µM (active); in experiment [5] it was 10.5 µM (active); in experiment [6], 7.43 µM (active); in experiment [7], 5.26 µM (active).
Turning to `COc1cccc(N(C)C(=S)Oc2ccc3c(c2)CCCC3)n1`, the viability (% of control) in [1] worked out at 76.1%. The Potency result in experiment [2], in experiment [3], in experiment [4], in experiment [5], in experiment [6] and in experiment [7] was “inactive” throughout. The Potency entry in [8] and in experiment [9] was “inactive” in each case.
As to `O=C(O)C1CCCN(CCC=C(c2ccccc2)c2ccccc2)C1` (stereo unspecified), the viability (% of control) in [1] is 127%. Moreover, the Potency result in [2] and in experiment [3] was “inactive” in each case. Also, the Potency is 11.8 µM (active) in experiment [4], 9.35 µM (active) in [5], 13.2 µM (active) in [6] and 9.35 µM (active) in experiment [7].
Consider `C#CCN[C@@H]1CCc2ccccc21`, for which the viability (% of control) in [1] worked out at 57.2%. For the same compound, the Potency result in experiment [2], in experiment [3], in experiment [4], in experiment [5], in [6] and in [7] was “inactive” each time. In addition, the Potency entry in experiment [8] and in experiment [9] was “inactive” throughout.
As to `Oc1c(Cl)cc(Cl)c2cccnc12`, the viability (% of control) in [1] worked out at 9.09%. In addition, the Potency entry in experiment [2] and in experiment [3] was “inactive” in each case. Further, the Potency is 13.2 µM (active) in [4]; 10.5 µM (active) in experiment [5]; 8.33 µM (active) in experiment [6]; 7.43 µM (active) in [7]; 23.1 µM (active) in experiment [9].
For the compound `Cc1ccnc2c1NC(=O)c1cccnc1N2C1CC1`, in experiment [1], the viability (% of control) was 7.09%. The Potency entry in [2], in experiment [3], in experiment [4], in experiment [5], in experiment [6] and in [7] was “inactive” in each case. In addition, the Potency result in experiment [8] and in experiment [9] was “inactive” throughout.
In the case of `Nc1nc(N)nc(-c2cc(Cl)ccc2Cl)n1`, the viability (% of control) in experiment [1] was 98%. For the same compound, the Potency result in experiment [2], in experiment [3], in experiment [4], in experiment [5], in [6] and in experiment [7] was “inactive” in each case. Besides, the Potency entry in experiment [8] and in [9] was “inactive” throughout.
On to `COc1ccc(C(=O)CC(=O)c2ccc(C(C)(C)C)cc2)cc1`, for which the viability (% of control) in experiment [1] turned out to be 5.54%. For the same compound, the Potency result in experiment [2], in experiment [3] and in experiment [9] was “inactive” in each case. For the same compound, the Potency in [4] was 1.05 µM (active); in experiment [5] it was 1.66 µM (active); in experiment [6], 2.09 µM (active); in experiment [7] it was 1.66 µM (active).
Consider `CN(CCOc1ccc(CC2SC(=O)NC2=O)cc1)c1ccccn1` (stereo unspecified), for which the viability (% of control) in experiment [1] turned out to be 107%. The Potency result in experiment [2], in experiment [3], in experiment [6], in experiment [7], in [8] and in [9] was “inactive” in each case. Moreover, the Potency was 6.62 µM (active) in experiment [4] and 10.5 µM (active) in experiment [5].
As to `CC(=O)Oc1ccccc1C(=O)Nc1ncc([N+](=O)[O-])s1`, in experiment [1], the viability (% of control) worked out at 38.5% [at 92.2 µM]. For the same compound, the Potency in [2] is 1.91 µM (active); in [3], 1.71 µM (active) and inactive; in experiment [4] it was 21.5 µM (active); in experiment [5] it was 19.1 µM (active); in [6] it was 21.5 µM (active); in experiment [7] it was 21.5 µM (active). For the same compound, the Potency entry in experiment [9] was “inactive”.
For the compound `C[C@@H](NCCCc1cccc(C(F)(F)F)c1)c1cccc2ccccc12`, the viability (% of control) in experiment [1] worked out at 110%. The Potency entry in experiment [2], in experiment [3], in experiment [4] and in experiment [6] was “inactive” each time. The Potency is 1.48 µM (active) in experiment [5] and 25.9 µM (active) in [9].
Consider `C[C@@H]1C[C@H]2[C@@H]3CCC4=CC(=O)C=C[C@]4(C)[C@@]3(Cl)[C@@H](O)C[C@]2(C)[C@@]1(OC(=O)c1ccco1)C(=O)CCl`, for which the viability (% of control) in [1] was found to be 6.87%. In addition, the Potency result in [2], in experiment [3], in [8] and in [9] was “inactive” in each case. Besides, the Potency in experiment [4] is 3.72 µM (active); in experiment [5] it was 4.69 µM (active); in [6] it was 11.8 µM (active); in [7] it was 11.8 µM (active).
